Assay results as given in article PMC4336329 (PLoS ONE, 2015).
Out of some 310,000 compounds screened, about 14,000 (4.5%) showed an effect of 50% or more. The effect is printed as a negative number. This is one part of a sample in which strong results are shown more often than they occur.

target: human ether-à-go-go-related gene (hERG) potassium channel (human, UniProt Q12809); assay: primary screen, population patch clamp on CHO cells stably expressing hERG; higher = less effect of the substance
Sequence (Q12809 whole entry, looked up): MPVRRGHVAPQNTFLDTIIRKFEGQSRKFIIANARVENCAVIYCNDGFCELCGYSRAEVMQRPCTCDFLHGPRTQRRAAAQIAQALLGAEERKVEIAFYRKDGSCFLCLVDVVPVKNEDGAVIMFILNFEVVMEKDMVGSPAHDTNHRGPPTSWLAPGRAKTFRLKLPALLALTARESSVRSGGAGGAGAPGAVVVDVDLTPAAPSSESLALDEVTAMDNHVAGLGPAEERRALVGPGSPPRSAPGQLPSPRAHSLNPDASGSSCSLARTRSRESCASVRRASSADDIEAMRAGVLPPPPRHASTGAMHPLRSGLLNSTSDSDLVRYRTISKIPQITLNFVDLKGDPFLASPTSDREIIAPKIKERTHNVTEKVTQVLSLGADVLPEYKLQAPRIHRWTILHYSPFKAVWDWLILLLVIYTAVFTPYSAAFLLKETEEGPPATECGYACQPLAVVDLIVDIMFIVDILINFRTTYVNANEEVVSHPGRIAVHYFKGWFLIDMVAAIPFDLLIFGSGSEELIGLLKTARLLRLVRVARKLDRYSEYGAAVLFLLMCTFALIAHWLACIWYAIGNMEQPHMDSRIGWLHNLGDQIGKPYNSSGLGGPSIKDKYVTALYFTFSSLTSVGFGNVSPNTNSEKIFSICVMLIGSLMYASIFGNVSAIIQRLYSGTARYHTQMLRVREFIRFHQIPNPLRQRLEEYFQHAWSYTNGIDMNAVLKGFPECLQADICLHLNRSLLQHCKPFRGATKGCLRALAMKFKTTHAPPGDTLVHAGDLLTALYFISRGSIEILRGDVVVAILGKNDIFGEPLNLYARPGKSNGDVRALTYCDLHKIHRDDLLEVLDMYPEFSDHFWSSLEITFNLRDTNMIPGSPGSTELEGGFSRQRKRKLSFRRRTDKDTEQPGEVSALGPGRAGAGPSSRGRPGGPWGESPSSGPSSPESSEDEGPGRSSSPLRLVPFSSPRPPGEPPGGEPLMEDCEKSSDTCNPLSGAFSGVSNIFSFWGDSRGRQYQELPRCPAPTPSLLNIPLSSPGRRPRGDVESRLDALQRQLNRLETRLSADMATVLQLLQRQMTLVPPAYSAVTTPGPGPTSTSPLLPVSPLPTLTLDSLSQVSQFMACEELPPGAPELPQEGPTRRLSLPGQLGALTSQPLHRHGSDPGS
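Also: peak tail current of the secondary pulse compared with the same well before compound.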

SMILES	hERG current change (%, negative = inhibition) at 10uM
O=C(CN1CCOc2ccccc21)NCc1ccco1	2.93%
O=C(C[n+]1cc(Br)cc2ccccc21)c1ccc(F)cc1.[Br-]	-41.6%
CCN(CC1COc2ccccc2O1)C(=O)CN1C(=O)NC(C)(c2ccc(C)cc2)C1=O (stereo not drawn)	-28.8%
O=C(c1ccc(Cl)c(S(=O)(=O)N2CCCC2)c1)N1CCN(c2ccccc2)CC1	-8.69%
COC(=O)C1=C(N)Oc2cc(C)n(Cc3cccnc3)c(=O)c2C1c1ccc(OC)c(OC)c1 (stereo not drawn)	-19%
Cc1c(C(=O)O)oc2ccc(S(=O)(=O)NCCC3=CCCCC3)cc12	0.629%
O=C(c1ccco1)N1CCN(Cc2cc(=O)c(OCc3c(F)cccc3Cl)co2)CC1	-58%
O=C(NCCc1cccc(F)c1)C1CCCN(c2nc3ccccc3s2)C1 (stereo not drawn)	7.76%
COCCNC(=O)c1ccc(CSCc2cccc(Cl)c2)o1	-7.69%
O=C(CSc1nc2ccccc2c(=O)n1CCCN1CCOCC1)N1CCN(c2ccccc2)CC1	-70.6%
COc1ccc(S(=O)(=O)N2CC(C)OC(C)C2)cc1C(=O)N1CCCCC1 (stereo not drawn)	6.93%
O=C(CSc1nnc(-c2ccncc2)n1-c1ccccc1)NC1CC1	4.69%
O=C(c1ccc(Oc2ccc([N+](=O)[O-])cc2)cc1)N1CCCCCC1	-25.5%
O=C(CN1CCOCC1)Nc1ccccc1Sc1ccc(Cl)cc1	-44.1%
COc1ccc(/C=N/NC(=O)c2nnn(-c3nonc3N)c2-c2cccs2)c(OC)c1	13.1%
O=C(CNC(=S)N(CCCN1CCOCC1)Cc1cccs1)NC1CCCCC1	-31.2%
COc1ccccc1C1CCN(Cc2ccc(Cl)cc2Cl)CC1	11.1%
O=C(NC(=S)NCCCN1CCOCC1)c1ccc([N+](=O)[O-])cc1	-33.4%
Fc1ccc(-c2noc(C3CCN(Cc4cccnc4)CC3)n2)cc1	-51.5%
CCCCN(CCCC)CC(O)COc1ccc(Br)cc1 (stereo not drawn)	-74.4%
O=C(c1cc(COc2cccc(C(F)(F)F)c2)on1)N1CCC(c2ccccc2)CC1	6.79%
CCCCn1c(=O)[nH]c(=O)c2c1nc(CN(C)Cc1cccc(OC)c1OC)n2CCC.O=C(O)C(=O)O	18.5%
CC(CCc1ccc(O)cc1)NCCC(c1ccccc1)c1ccccc1 (stereo not drawn)	-76.1%

SMILES	hERG current change (%, negative = inhibition) at 10uM
O=C(NCc1cccnc1)c1ccccc1-c1ccccc1	-0.462%
O=C(O)CCNc1nc(C(F)(F)F)nc2ccccc12	18.2%
O=C(CN1CCCc2ccccc21)N/N=C/c1ccc(O)cc1O	-29.1%
Cc1ccc(S(=O)(=O)N2CCN(C(=O)c3ccc(-n4cncn4)c([N+](=O)[O-])c3)CC2)cc1C	-72.7%
Cc1ccc(C2c3[nH]c4ccccc4c3C[C@H]3C(=O)N(c4ccccc4C(=O)NCCCN4CCOCC4)C(=O)N23)cc1 (stereo partly drawn)	-54.6%
COC(=O)c1cc(Br)c(=O)n(CCc2ccc(F)cc2)c1	-24.9%
OC(CNCc1ccco1)Cn1c2ccc(Br)cc2c2cc(Br)ccc21 (stereo not drawn)	-0.0278%
Cc1cccc(-c2nnn(Cc3nnc(NC(=O)c4ccccc4)s3)n2)c1	4.02%
c1ccc(Cc2noc(CN3CCCN(C4Cc5ccccc5C4)CC3)n2)cc1	-80%
CCOC(=O)c1c(O)c2ccccc2oc1=O	-18.7%
O=C(Nc1cccc(Cl)c1)OC1CCCCc2cccnc21 (stereo not drawn)	4.75%
Cn1c(=O)c2sccc2n2c(CCCC(=O)NCc3ccco3)nnc12	-1.92%
COc1ccc(S(=O)(=O)NCCc2nnc3ccc(SCC(=O)Nc4nc(C)cs4)nn23)cc1	25.3%
CC(C)Oc1cccc(C(=O)C2CCCN(Cc3cccn3-c3cccnc3)C2)c1 (stereo not drawn)	-27.7%
CSCC[C@H](NC(=O)COc1ccc(Cl)cc1)c1nc2ccccc2[nH]1	-56.5%
[N-]=[N+]=NC(c1ccccc1)c1nc2ccccc2[nH]c1=O (stereo not drawn)	-7.74%
Cc1cc(N2CCN(C)CC2)nc2ccc(NC(=S)NCc3cccs3)cc12	-56.3%
O=C(OC(C(=O)NC1CCCC1)c1ccccc1F)c1ccco1 (stereo not drawn)	5.25%
Cc1c(S(=O)(=O)N2CCCC(C)C2)c(=O)n(C)c(=O)n1C (stereo not drawn)	-2.74%
COC(=O)[C@@H](NC(=O)NC1CCCc2ccccc21)C(C)C (stereo partly drawn)	9.47%
O=C(NC1CCCCC1)N1CCSC1=Nc1ccccc1	-5.04%
CCOC(=O)/C(C#N)=C/Nc1ccccc1OC	0.538%
